From the supplement of paper PMC10849652
About 8,800 targets were measured; listed, in parts, are those with a hit and a random draw of the rest. About 0.5% of all pairs of compound and target were hits.

Tests used:
Test in all cases: log2 fold change, soluble protein after heating vs DMSO (PISA); higher = thermal stabilisation; K562 lysate, 10 uM; active = over 0.2 and 3.5 SD of the protein, either way, in both replicates (recomputed)
[1] = compound: CC[C@@H]1C(=O)N(C)c2cnc(Nc3ccc(C(=O)NC4CCN(C)CC4)cc3OC)nc2N1C1CCCC1
Summary of the method: (§1)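 Values give the log-two fold change in thermal stability against solvent controls, from duplicates. Crude K562 extract at 1 mg/mL protein, made by dounce homogenisation in PBS pH 7.4 with 1 mM MgCl2, was treated with 10 μM compound for 30 min. After 3 min heating across 48°C-58°C, aliquots were pooled, adjusted to 0.5% NP-40 at 4°C and centrifuged at 21,000xg for 90 min. The supernatant was measured by TMTpro 16plex LC-MS/MS with channel sums equalised.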

ralimetinib = compound: CC(C)(C)Cn1c(N)nc2ccc(-c3[nH]c(C(C)(C)C)nc3-c3ccc(F)cc3)nc21 [ralimetinib]
Summary of the method: as §1

[2] = compound: CC(C)(O)CC(=O)NCCn1ccc2ncnc(Nc3ccc(Oc4cccc(C(F)(F)F)c4)c(Cl)c3)c21
Summary of the method: as §1

[3] = compound: CC1=C(C(CC(=O)N1)C2=CC=C(C=C2)C(F)(F)F)C(=O)NC3=C(C=C4C(=C3)C=NN4)F
Summary of the method: as §1

[4] = compound: CC1=C(C=C(C=C1)NC(=O)C2=CC(=CC=C2)N(C)C)NC(=O)C3=CC=C(C=C3)O
Summary of the method: as §1

[5] = compound: CCn1c(C(=O)N(C2CC2)C2CC2)cc2c3c(ncn3C)c(Nc3cc(C)n(C)n3)nc21
Summary of the method: as §1

[6] = compound: CC(=O)c1cnc2ccc(-c3cc(Cl)c(O)c(Cl)c3)nc2c1N[C@H]1CC[C@H](CN(C)C)CC1
Summary of the method: as §1

[7] = compound: CC(C)C1=C2N=C(C=C(N2N=C1)NCC3=CC=CC=C3)NCCCCCCN
Summary of the method: as §1

[8] = compound: CC1=C(C2=C(C=C1)C(=O)C3=CC=CC=C3N2CCCN)C
Summary of the method: as §1

[9] = compound: CC1=C(C=C(C=C1)NC(=O)C2=CC(=CC=C2)C(C)(C)C#N)NC3=CC4=C(C=C3)N=CN(C4=O)C
Summary of the method: as §1

[10] = compound: CC1=CC=C(C=C1)SC2=C3C=C(SC3=CN=C2)C(=O)N
Summary of the method: as §1

vemurafenib = compound: CCCS(=O)(=O)Nc1ccc(F)c(C(=O)c2c[nH]c3ncc(-c4ccc(Cl)cc4)cc23)c1F [vemurafenib]
Summary of the method: as §1

[11] = compound: CCCS(=O)(=O)Nc1ccc(F)c(C(=O)c2c[nH]c3ncc(Cl)cc23)c1F
Summary of the method: as §1

volasertib = compound: CC[C@@H]1C(=O)N(C)c2cnc(Nc3ccc(C(=O)N[C@H]4CC[C@H](N5CCN(CC6CC6)CC5)CC4)cc3OC)nc2N1C(C)C [volasertib]
Summary of the method: as §1

[12] = compound: CCn1cc(-c2ccnc3[nH]c(-c4cccc(CN(C)C)c4)cc23)c(-c2ccc(NC(=O)N(C)C)cc2)n1
Summary of the method: as §1

[13] = compound: CN1CCC(CNc2ccc3ncc(-c4cccc(OC(F)(F)F)c4)n3n2)CC1
Summary of the method: as §1

saracatinib = compound: CN1CCN(CCOc2cc(OC3CCOCC3)c3c(Nc4c(Cl)ccc5c4OCO5)ncnc3c2)CC1 [saracatinib]
Summary of the method: as §1

sotrastaurin = compound: CN1CCN(c2nc(C3=C(c4c[nH]c5ccccc45)C(=O)NC3=O)c3ccccc3n2)CC1 [sotrastaurin]
Summary of the method: as §1

ibrutinib = compound: C=CC(=O)N1CCC[C@@H](n2nc(-c3ccc(Oc4ccccc4)cc3)c3c(N)ncnc32)C1 [ibrutinib]
Summary of the method: as §1

barasertib = compound: CCN(CCCOc1ccc2c(Nc3cc(CC(=O)Nc4cccc(F)c4)[nH]n3)ncnc2c1)CCOP(=O)(O)O [barasertib]
Summary of the method: as §1

UniProt P49116, sequence (P49116 whole entry, looked up): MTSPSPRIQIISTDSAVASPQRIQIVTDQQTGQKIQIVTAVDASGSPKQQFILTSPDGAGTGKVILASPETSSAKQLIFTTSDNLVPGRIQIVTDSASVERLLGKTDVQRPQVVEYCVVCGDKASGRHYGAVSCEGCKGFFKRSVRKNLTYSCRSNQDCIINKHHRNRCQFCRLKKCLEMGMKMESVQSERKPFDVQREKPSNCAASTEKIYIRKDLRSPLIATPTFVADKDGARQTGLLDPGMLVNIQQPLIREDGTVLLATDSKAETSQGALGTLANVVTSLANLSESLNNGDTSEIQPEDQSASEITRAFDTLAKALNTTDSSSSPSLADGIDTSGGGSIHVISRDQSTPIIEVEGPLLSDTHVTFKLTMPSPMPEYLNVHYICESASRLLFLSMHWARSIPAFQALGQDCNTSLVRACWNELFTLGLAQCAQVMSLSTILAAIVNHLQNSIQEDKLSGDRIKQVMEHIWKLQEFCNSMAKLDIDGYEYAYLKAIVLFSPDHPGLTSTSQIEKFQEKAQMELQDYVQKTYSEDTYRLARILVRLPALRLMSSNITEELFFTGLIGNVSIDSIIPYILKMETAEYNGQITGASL
UniProt P48552, sequence (P48552 whole entry, looked up): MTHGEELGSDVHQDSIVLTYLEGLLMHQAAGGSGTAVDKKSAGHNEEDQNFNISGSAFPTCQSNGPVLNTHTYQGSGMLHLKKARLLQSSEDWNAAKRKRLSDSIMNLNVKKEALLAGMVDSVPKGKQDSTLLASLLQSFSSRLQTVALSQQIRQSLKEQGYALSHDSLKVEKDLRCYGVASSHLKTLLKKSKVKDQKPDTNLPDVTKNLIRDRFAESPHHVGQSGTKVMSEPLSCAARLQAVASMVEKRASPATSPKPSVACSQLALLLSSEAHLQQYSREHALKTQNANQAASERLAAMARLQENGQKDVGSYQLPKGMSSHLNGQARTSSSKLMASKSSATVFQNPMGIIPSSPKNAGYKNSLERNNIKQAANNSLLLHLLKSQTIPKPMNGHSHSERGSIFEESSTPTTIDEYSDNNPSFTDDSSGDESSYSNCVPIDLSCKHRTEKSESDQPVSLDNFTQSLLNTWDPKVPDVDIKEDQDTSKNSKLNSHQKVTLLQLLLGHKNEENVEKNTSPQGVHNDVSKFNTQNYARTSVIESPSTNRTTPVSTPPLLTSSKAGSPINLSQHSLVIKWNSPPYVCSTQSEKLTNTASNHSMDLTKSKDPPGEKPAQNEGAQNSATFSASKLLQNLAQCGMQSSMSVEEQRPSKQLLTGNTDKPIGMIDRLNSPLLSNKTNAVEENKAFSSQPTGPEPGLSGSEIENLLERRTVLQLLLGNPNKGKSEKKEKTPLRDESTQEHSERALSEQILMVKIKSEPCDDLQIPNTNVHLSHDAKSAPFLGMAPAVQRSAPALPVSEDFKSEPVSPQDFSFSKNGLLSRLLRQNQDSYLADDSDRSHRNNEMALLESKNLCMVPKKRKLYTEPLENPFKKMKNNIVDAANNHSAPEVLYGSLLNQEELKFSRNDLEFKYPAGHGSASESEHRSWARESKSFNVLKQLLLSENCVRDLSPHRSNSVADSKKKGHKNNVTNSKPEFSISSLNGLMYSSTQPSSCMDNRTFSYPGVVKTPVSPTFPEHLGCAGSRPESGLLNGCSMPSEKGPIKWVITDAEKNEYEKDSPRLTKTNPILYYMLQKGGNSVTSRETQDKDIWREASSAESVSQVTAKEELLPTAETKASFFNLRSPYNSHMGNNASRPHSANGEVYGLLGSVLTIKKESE
UniProt Q14934, sequence (Q14934 whole entry, looked up): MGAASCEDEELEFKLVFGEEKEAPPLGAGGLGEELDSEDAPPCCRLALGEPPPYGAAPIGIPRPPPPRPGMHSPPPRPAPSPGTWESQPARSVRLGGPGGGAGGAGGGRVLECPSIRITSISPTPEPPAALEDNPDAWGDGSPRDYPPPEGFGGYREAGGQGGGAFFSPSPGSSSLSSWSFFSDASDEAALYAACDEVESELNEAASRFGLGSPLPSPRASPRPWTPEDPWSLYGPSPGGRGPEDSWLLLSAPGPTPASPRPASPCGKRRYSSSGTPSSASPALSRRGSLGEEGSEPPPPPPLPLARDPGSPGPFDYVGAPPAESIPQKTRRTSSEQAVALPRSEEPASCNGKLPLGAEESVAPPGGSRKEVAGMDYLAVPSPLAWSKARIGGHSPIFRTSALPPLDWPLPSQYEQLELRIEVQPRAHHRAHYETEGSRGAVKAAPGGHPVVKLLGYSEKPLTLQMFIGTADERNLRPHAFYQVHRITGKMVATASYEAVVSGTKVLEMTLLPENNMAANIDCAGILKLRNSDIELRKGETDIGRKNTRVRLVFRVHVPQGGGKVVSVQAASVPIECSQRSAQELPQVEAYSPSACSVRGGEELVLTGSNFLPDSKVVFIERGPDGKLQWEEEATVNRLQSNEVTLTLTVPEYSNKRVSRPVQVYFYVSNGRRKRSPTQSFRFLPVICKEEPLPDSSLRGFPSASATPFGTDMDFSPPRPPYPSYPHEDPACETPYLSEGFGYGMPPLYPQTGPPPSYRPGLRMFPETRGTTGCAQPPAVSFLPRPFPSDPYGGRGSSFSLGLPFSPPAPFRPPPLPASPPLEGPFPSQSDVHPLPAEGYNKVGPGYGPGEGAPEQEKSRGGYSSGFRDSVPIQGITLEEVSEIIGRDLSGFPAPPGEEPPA
UniProt Q15746, sequence (Q15746 whole entry, looked up): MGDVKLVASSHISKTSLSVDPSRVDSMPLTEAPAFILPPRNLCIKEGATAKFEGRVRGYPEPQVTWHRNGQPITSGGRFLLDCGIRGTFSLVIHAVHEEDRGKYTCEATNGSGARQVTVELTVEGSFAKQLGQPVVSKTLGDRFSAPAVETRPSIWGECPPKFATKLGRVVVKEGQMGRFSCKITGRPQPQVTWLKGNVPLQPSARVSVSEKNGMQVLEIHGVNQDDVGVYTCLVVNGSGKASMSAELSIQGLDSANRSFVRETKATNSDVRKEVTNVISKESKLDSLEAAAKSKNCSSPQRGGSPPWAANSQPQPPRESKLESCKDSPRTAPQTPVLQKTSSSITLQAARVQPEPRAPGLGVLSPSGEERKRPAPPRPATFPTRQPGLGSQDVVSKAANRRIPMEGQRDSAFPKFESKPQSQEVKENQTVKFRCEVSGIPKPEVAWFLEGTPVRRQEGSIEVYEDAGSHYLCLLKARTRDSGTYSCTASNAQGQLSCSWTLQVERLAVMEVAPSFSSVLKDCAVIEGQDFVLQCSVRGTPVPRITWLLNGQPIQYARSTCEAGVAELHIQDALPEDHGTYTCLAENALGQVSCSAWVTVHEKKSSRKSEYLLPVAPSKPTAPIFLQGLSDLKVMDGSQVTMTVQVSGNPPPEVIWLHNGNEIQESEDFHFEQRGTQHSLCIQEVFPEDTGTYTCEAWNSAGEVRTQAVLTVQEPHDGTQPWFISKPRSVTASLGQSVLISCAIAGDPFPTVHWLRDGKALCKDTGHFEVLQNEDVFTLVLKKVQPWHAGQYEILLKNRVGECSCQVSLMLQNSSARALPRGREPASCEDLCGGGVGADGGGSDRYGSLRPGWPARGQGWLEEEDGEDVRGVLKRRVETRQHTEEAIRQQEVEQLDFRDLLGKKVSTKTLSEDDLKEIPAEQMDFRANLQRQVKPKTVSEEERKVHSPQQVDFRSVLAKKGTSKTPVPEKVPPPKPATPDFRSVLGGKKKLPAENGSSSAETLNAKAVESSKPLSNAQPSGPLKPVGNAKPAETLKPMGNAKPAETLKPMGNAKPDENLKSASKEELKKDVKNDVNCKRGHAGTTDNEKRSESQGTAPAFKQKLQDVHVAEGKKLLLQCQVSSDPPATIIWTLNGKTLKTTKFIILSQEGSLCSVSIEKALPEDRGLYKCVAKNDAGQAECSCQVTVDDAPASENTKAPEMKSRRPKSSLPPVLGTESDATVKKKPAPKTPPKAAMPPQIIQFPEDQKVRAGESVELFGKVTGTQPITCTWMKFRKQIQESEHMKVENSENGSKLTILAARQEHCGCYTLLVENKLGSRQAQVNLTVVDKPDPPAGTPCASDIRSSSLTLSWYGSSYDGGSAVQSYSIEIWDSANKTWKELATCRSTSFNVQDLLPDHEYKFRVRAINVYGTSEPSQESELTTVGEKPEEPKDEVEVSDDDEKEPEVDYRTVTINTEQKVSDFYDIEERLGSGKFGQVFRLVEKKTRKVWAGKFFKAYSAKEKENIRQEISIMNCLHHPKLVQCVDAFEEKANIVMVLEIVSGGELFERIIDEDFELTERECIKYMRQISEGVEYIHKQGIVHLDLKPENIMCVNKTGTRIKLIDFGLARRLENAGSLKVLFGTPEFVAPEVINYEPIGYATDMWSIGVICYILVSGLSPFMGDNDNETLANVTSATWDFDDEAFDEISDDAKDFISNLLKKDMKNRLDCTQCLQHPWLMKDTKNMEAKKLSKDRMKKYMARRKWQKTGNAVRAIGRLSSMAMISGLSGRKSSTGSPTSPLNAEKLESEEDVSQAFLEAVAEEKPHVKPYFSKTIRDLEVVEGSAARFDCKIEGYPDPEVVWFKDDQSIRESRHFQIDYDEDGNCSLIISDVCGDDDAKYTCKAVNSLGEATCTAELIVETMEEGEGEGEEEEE
UniProt Q5JRK9, sequence (Q5JRK9 whole entry, looked up): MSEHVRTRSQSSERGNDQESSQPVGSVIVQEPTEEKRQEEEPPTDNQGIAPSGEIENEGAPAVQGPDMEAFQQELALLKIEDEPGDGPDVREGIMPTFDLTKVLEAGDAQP
UniProt P84157, sequence (P84157 whole entry, looked up): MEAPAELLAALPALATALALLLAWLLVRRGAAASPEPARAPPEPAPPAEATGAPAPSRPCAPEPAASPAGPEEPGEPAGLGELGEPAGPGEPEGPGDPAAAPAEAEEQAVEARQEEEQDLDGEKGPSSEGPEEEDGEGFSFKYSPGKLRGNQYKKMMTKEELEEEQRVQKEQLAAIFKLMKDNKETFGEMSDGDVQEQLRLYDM
UniProt P03928, sequence (P03928 whole entry, looked up): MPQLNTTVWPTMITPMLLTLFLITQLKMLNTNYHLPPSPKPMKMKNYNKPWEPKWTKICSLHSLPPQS

Target	log2 fold change [1]	log2 fold change (ralimetinib)	log2 fold change [2]	log2 fold change [3]	log2 fold change [4]	log2 fold change [5]	log2 fold change [6]	log2 fold change [7]	log2 fold change [8]	log2 fold change [9]	log2 fold change [10]	log2 fold change (vemurafenib)	log2 fold change [11]	log2 fold change (volasertib)	log2 fold change [12]	log2 fold change [13]	log2 fold change (saracatinib)	log2 fold change (sotrastaurin)	log2 fold change (ibrutinib)	log2 fold change (barasertib)
ORC1 (UniProt Q13415)	0.185 (inactive)																			
MUC5AC (UniProt P98088)		-0.067 (inactive)	0.06 (inactive)	1.44 (inactive)	0.041 (inactive)	0 (inactive)														
PAGE2B (UniProt Q5JRK9)	-0.027 (inactive)	-0.024 (inactive)	-0.032 (inactive)	0.023 (inactive)	0.238 (inactive)	-0.008 (inactive)	-0.049 (inactive)	-0.054 (inactive)	0.044 (inactive)	-0.003 (inactive)	0.022 (inactive)	0.008 (inactive)	-0.056 (inactive)	-0.013 (inactive)	-0.034 (inactive)	-0.239 (inactive)	0.176 (inactive)	0.05 (inactive)		
MXRA7 (UniProt P84157)	-0.006 (inactive)	0.108 (inactive)	0.027 (inactive)	-0.074 (inactive)	0.045 (inactive)	0.049 (inactive)	-0.234 (inactive)	-0.057 (inactive)	0.024 (inactive)	0.021 (inactive)	-0.023 (inactive)	-0.134 (inactive)	0.094 (inactive)	0.054 (inactive)	-0.182 (inactive)	0.167 (inactive)	0.02 (inactive)	-0.064 (inactive)		
NTMT1 (UniProt S4R338)							-0.182 (inactive)				0.058 (inactive)		0.043 (inactive)	-0.002 (inactive)						
PARD3B (UniProt Q8TEW8)								0.091 (inactive)	0.071 (inactive)						1.46 (inactive)	-0.046 (inactive)	-0.002 (inactive)			
PANK2 (UniProt Q9BZ23)	0.011 (inactive)	-0.069 (inactive)	-0.047 (inactive)	-0.073 (inactive)	-0.002 (inactive)	0.002 (inactive)	0.001 (inactive)		-0.126 (inactive)	-0.046 (inactive)	0.023 (inactive)	0.093 (inactive)	-0.036 (inactive)	-0.086 (inactive)	-0.167 (inactive)	-0.057 (inactive)	0.068 (inactive)	0.027 (inactive)	-0.056 (inactive)	-0.047 (inactive)
MT-ATP8 (UniProt P03928)	0.063 (inactive)	0.005 (inactive)	-0.109 (inactive)	-0.082 (inactive)	0.047 (inactive)	0.128 (inactive)	-0.052 (inactive)	-0.087 (inactive)		0.153 (inactive)	0.104 (inactive)	0.033 (inactive)	-0.036 (inactive)	0.015 (inactive)	0.711 (active)	-0.144 (inactive)		-0.084 (inactive)	-0.035 (inactive)	0.057 (inactive)
MYO10 (UniProt Q9HD67)		-0.136 (inactive)	-0.385 (inactive)	-0.078 (inactive)	0.042 (inactive)	-0.185 (inactive)		0.035 (inactive)		-0.001 (inactive)		0.483 (inactive)			1.26 (active)	-0.381 (inactive)		-0.287 (inactive)	-0.059 (inactive)	0.171 (inactive)
NFAT5 isoform 4 (UniProt O94916)										0.088 (inactive)								0 (inactive)	-0.016 (inactive)	-0.039 (inactive)
MTHFD1 (UniProt V9GZ32)				-0.18 (inactive)			0.045 (inactive)				0.088 (inactive)		0.008 (inactive)	-0.145 (inactive)						
NUB1 (UniProt H7C5N1)		0.133 (inactive)	-0.146 (inactive)		-0.131 (inactive)	0.312 (inactive)														
NRIP1 (UniProt P48552)		-0.05 (inactive)	-0.165 (inactive)	0.093 (inactive)	-0.005 (inactive)	-0.124 (inactive)	-0.055 (inactive)	-0.007 (inactive)	-0.217 (inactive)	0.175 (inactive)	-0.102 (inactive)		0.024 (inactive)	-0.055 (inactive)	-0.651 (active)	0.17 (inactive)	-0.071 (inactive)	-0.074 (inactive)	-0.018 (inactive)	0.076 (inactive)
NPLOC4 (UniProt I3L3I1)	0.104 (inactive)								-0.169 (inactive)	0.447 (inactive)							0.152 (inactive)	-0.108 (inactive)	-0.022 (inactive)	0.125 (inactive)
MYO9A isoform 4 (UniProt B2RTY4)		0.022 (inactive)	0.068 (inactive)	-0.031 (inactive)	0.043 (inactive)	-0.019 (inactive)	0.016 (inactive)	0.03 (inactive)	-0.142 (inactive)	-0.037 (inactive)	-0.005 (inactive)	0.248 (active)	0.023 (inactive)	-0.028 (inactive)	-0.021 (inactive)	0.002 (inactive)	-0.068 (inactive)	0.093 (inactive)	-0.057 (inactive)	0.053 (inactive)
MYLK (UniProt Q15746)	-0.675 (active)			0.061 (inactive)			0.226 (inactive)			0.228 (inactive)	0.004 (inactive)	-0.254 (inactive)	-0.022 (inactive)	-0.053 (inactive)	-0.169 (inactive)	0.014 (inactive)		-0.084 (inactive)	0.099 (inactive)	-0.097 (inactive)
NR2C2 isoform 2 (UniProt P49116)	-0.091 (inactive)	0.014 (inactive)	0 (inactive)		-0.019 (inactive)	0.003 (inactive)	-0.081 (inactive)	-0.03 (inactive)	-0.064 (inactive)	0.044 (inactive)	-0.086 (inactive)	-0.087 (inactive)	0.049 (inactive)	-0.001 (inactive)	0.075 (inactive)	-0.074 (inactive)	-0.058 (inactive)	0.002 (inactive)	0.069 (inactive)	0.017 (inactive)
P2RY1 (UniProt P47900)	0.006 (inactive)	-0.045 (inactive)	-0.107 (inactive)		-0.009 (inactive)	0.022 (inactive)	0.102 (inactive)	-0.322 (inactive)	0.064 (inactive)		0.058 (inactive)		-0.08 (inactive)	-0.111 (inactive)	0.057 (inactive)	0.093 (inactive)	0.015 (inactive)		-0.026 (inactive)	0.034 (inactive)
NUMB isoform 2 (UniProt P49757)		0.059 (inactive)	0.12 (inactive)	0.154 (inactive)	-0.062 (inactive)	-0.146 (inactive)			-0.245 (inactive)								-0.04 (inactive)			
NFATC4 isoform 2 (UniProt Q14934)	-0.05 (inactive)			-0.067 (inactive)			-0.075 (inactive)		-0.057 (inactive)	0.125 (inactive)	-0.063 (inactive)	0.081 (inactive)	-0.013 (inactive)	-0.004 (inactive)	0.053 (inactive)	0.068 (inactive)	0.044 (inactive)	0.026 (inactive)	-0.053 (inactive)	0.059 (inactive)
NUDT5 (UniProt C9JYY9)	0.036 (inactive)			-0.05 (inactive)				-0.111 (inactive)												
MYBL2 (UniProt P10244)	0.013 (inactive)	0 (inactive)	0.02 (inactive)		-0.013 (inactive)	0.069 (inactive)		-0.008 (inactive)	0.057 (inactive)	0.048 (inactive)		-0.07 (inactive)			0.217 (inactive)	-0.296 (inactive)	0.057 (inactive)	0.043 (inactive)		
